# Assay outcomes (PubChem)
# Compounds with a hit are over-represented: about 3% of the library has one in this group of screens.
# IkB sig inh: IkB Signaling; 110,000 tested, 0.04% active; ABC-DLBCL IkBa-CBG/CBR dual luciferase ratio, 4 h; response scale: scaled: untreated 0%, proteasome inhibitor 100%; Potency, µM (doses to about 57.1 µM), inactives show at the highest dose IkBa stabilization activation; AID 445, 2006; active = well fitted curve in the direction sought with a large enough effect in the signal ratio, not every such curve was filed as active; inconclusive = small, poorly fitted or top-dose-only effect, or a change in a side signal; the % refers to the signal ratio;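 also: the direction sought is a rising ratio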
#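 Curves were fitted separately to fusion (green), unfused (red) and ratio luminescence, then classed by r2, magnitude and activity. Cells: OCI-Ly3, 4 h compound plus doxycycline at 37C; 10 uM MG-132 defined full response.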
# p53ts 39C tox: qHTS Screen for Compounds that Selectively Target Cancer Cells with p53 Mutations: Cytotoxicity of p53ts Cells at the Nonpermissive Temperature; 130,000 tested, 1.5% active; H1299-p53A138V viability at 39C, ATP luminescence, 24 h; Potency, µM (top dose mostly 46.1 µM), without a hit: at the top dose activity change, negative = cell killing, most hits filed as cytotoxic; also: % is scaled to controls: 0 for no effect and ±100 for the full control effect; nearly all actives have a fitted effect of over 55% in size
# p53ts 32C tox: qHTS Screen for Compounds that Selectively Target Cancer Cells with p53 Mutations: Cytotoxicity of p53ts Cells at the Permissive Temperature. H1299-p53A138V at 32C, ATP luminescence viability, 24 h. Potency, µM (doses to about 46.1 µM), inactives show at the top dose activity change, negative = cytotoxicity, actives largely listed as cytotoxic. 130,000 tested, 0.93% active. AID 924, 2007;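 also: 0% = DMSO and -100% = full killing by reference compound; nearly all actives have a fitted effect of over 55% in size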
#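 H1299-p53 A138V cells (temperature-sensitive p53) exposed 24 h to up to 46 uM compound at 32C, where p53 is wild-type in conformation. Viability read as ATP luminescence and normalised to DMSO and 100 uM tamoxifen. AC50 fitted with the Hill equation.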
# Imprint erasure: qHTS Assay for Compounds that Induce Erasure of Genomic Imprints | AID 1948, 2009 | Potency, µM (highest dose often 60.7 µM), without a hit: top-dose activity change, positive = activation, most hits filed as activators | mouse ES Peg3-LacZ reporter, beta-gal luminescence, 40 h | 110,000 tested, 0.02% active
#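 Each well holds 300 Peg3LacZ-Neo (maternal) female ES cells incubated 40 h at 37C, 5% CO2. LacZ is measured by BetaGlo luminescence, with AC50 and maximum efficacy derived from dose-response curves.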
# CRE-bla Fsk: Cell signaling CRE-BLA (Fsk stim) | 71,000 tested, 2.5% active | Potency, µM (doses to about 38.2 µM), without a hit: top-dose activity change, negative = inhibition, most hits filed as activators | AID 662, 2007 | CHO CRE-bla reporter (cAMP response element driving beta-lactamase), forskolin EC10, beta-lactamase ratio; active = well fitted activation curve with a large enough effect in the signal ratio, with a control signal flat, not every such curve was filed as active; inconclusive = small, poorly fitted or top-dose-only effect, or effect the other way, or a change in a side signal; the % refers to the signal ratio; also: % of control where 0% means no effect
#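 Forskolin analogue NKH 477 at EC10 stimulated CRE-driven beta-lactamase in CHO cells alongside compound dilution series. Beta-lactamase was measured with CCF4, excitation 405 nm, emission ratio 460/530 nm.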
# * hit, by the source's call; ? = inconclusive; · = no result shown; ! = a repeat was not active; [ ] = another dose, or the depositor's remark. Unless noted, calls follow the shape of the dose curve; as a rule, active = well fitted curve in the direction sought with a large enough effect; inconclusive = small, poorly fitted or top-dose-only effect, or another doubt; inactive = no such curve, though single readings can be large; an effect the other way counts as inactive or inconclusive. Potency is read from the fitted curve at half-maximal effect.
SMILES,IkB sig inh,p53ts 39C tox,p53ts 32C tox,Imprint erasure,CRE-bla Fsk
N#Cc1c(N)sc(=S)c2c1CCCC2,2%,7%,7%,-6%,-3%
COc1ccc(-c2c(O)c3c(OC)c4c(cc3oc2=O)OC(C)(C)C=C4)cc1,·,6.3µM*,7.9µM*,1%,·
CCn1c(SCC(=O)OC)nc2sc3c(c2c1=O)CCC3,-4%,-2%,-1%,-9%,13µM*
CC(C)n1c(=N)c(C(=O)NC2CCCCC2)cc2c(=O)n3ccccc3nc21,1%,17%,-1%,-7%[10.9 µM],·
N#Cc1c(-c2ccco2)cc(-c2ccc(F)cc2)nc1N,3%,-15%,-10%,-6%,13µM*
COc1ccc(-n2c(C)cc(/C=N/Nc3nnc(C)n3N)c2C)cc1,·,10µM*,?,·,·
O=C(/C=C\Nc1ccc2c(c1)OCO2)c1ccccn1,?,2.5µM*,1.6µM*,-86%,8%
COc1ccccc1-c1nc2c(c(SCC(=O)Nc3ccc(C)c(C)c3)n1)Cc1c(CO)cnc(C)c1O2,-2%,-9%,-6%,-15%[10.9 µM],·
CCCCCSc1nc2sc3c(c2c(=O)n1-c1ccccc1)CCN(C(C)=O)C3,?,13µM*,?,-8%[10.9 µM],·
CCc1ccc(NS(=O)(=O)c2ccc3oc(=O)c4ncn(CC)c4c3c2)cc1,?,13µM*,?,-4%[10.9 µM],·
Cc1cc(N2CCN(C)CC2)nc2ccc(NC(=O)c3ccc(C(C)(C)C)cc3)cc12,?,20µM*,16µM*,-19%[10.9 µM],·
CC(=O)c1cccc(NC(=O)c2cc(-c3ccc(C)cc3)on2)c1,-1%,-28%,?,1%,0%
Cc1ccc(S(=O)(=O)c2c(C)nn(C(C)(C)C)c2OC(=O)c2ccco2)cc1,?,25µM*,?,-19%,?
CCCCOC(=O)c1c(N)n(-c2ccc(OC)cc2OC)c2nc3ccccc3nc12,?,10%,9%,-10%[10.9 µM],·
COc1ccc(CCNC(=O)c2ccc3c(c2)N(Cc2c(F)cccc2Cl)C(=O)CS3)cc1OC,?,-5%,4%,-12%[10.9 µM],·
CCOC(=O)c1c(S(=O)(=O)N2CCC(C(=O)N3CCN(c4cccc(C)c4C)CC3)CC2)c(C)n(C)c1C,3%,-13%,14%,-11%[10.9 µM],·
O=C(Nc1ccc2c(c1)nc1n2CCOC1)c1ccccc1,?,16µM*,13µM*,-52%,4%
CCOC(=O)CSc1nc2cc3c(cc2c(=O)n1CCCC(=O)NCc1ccc2c(c1)OCO2)OCO3,-1%,?,2%,-11%[10.9 µM],·
CC(C)OCCCn1c(=O)c2ccccc2n2c(-c3ccccc3)nnc12,3%,25%,8%,23%[10.9 µM],·
CCNc1ncc2nc(-c3cn(C)c4ccccc34)c(=O)n(C[C@H]3CCCO3)c2n1,-3%[11.4 µM],-6%,-8%,?,0.79µM*
COC(=O)c1ccccc1NC(=O)c1ccc2nc(Cc3ccccc3)oc2c1,0%,-16%,-2%,-7%[10.9 µM],·
COc1ccc(N2CCN(C(=O)c3nc(-c4ccc(Cl)cc4)n4c3CCCCC4)CC2)cc1,·,·,-4%,·,·
CCc1nn2cc(-c3ccccc3)nc2s1,?,16µM*,10µM*,-91%,7%
Cc1sc(NC(=O)CSc2nc(N)n(CC(=O)c3ccccc3)n2)c(C#N)c1C,1%,-7%,2%,?,5µM*
CC(C)c1ccc(S(=O)(=O)c2nnn3c2nc(N2CCN(C)CC2)c2sccc23)cc1,?,21%,15%,-5%[10.9 µM],·
SMILES,IkB sig inh,p53ts 39C tox,p53ts 32C tox,Imprint erasure,CRE-bla Fsk
CN1CCN(Cc2cc(COCc3ccccc3)c3cccnc3c2O)CC1,6%,5µM*,-29%,-24%,2%
O=C(CSc1nnc2[nH]c(=O)cc(-c3ccccc3)n12)Nc1cc(C(F)(F)F)ccc1Cl,?,1.3µM*,0.63µM*,16%[10.9 µM],·
O=C(CCSCc1cnn(-c2ccccc2)c1-n1cccc1)NCc1ccccc1F,5%,-21%,-5%,5%[10.9 µM],·
Cc1ccn2cc(C(=O)Nc3ccccc3N3CCOCC3)nc2c1,-3%,-14%,-1%,-9%,8%
[O-][N+]1=c2ccc(Nc3ccccc3)cc2=NC12CCCCC2,?,20µM*,5µM*,10%,?
COc1ccc(CNc2nc(-c3ccco3)nn2C(=O)CC(C)C)cc1,-1%,?,-25%,-17%[10.9 µM],·
COc1ccc(-c2nc3ccccc3s2)cc1NC(=O)COc1ccc(C)cc1,-4%,-2%,-12%,?,·
Cc1nc(SCC(=O)N2CCN(C(=O)c3ccco3)CC2)c2c(C)c(C)sc2n1,0%,11%,3%,-6%,2µM*
CCOc1ccc(NC(=O)c2ccccc2CO)cc1,?,?,?,-63%,?
Cc1ccc(NC(=O)CSc2nnc(C)c(=O)[nH]2)cc1,-1%,14%,-2%,-10%[10.9 µM],·
Cc1nc2ccccc2c2nc3ccccc3n12,-4%,-5%,?,-30%,?
COc1ccc(C(=O)Nc2nc3n(n2)C(c2ccc(F)cc2)C=C(c2ccc(Cl)cc2)N3)cc1 (centres undefined),0%,-7%,-4%,-12%[10.9 µM],·
O=C(NCCCN1CCN(c2ccccc2F)CC1)c1cc2c(s1)-c1ccccc1OC2,?,13µM*,?,-11%[10.9 µM],·
CCc1cc2c(=O)c(-c3ccc4c(c3)OCCO4)coc2cc1OC(=O)c1ccco1,-2%,7.9µM*,5µM*,-37%,-4%
CCSc1nc2sc3c(c2c(=O)n1-c1ccc(C)c(Cl)c1)CCN(C(C)=O)C3,1%,7%,2%,16%[10.9 µM],·
CC(C)=CC(=O)Nc1ccccc1C(N)=O,0%,16%,5%,-8%,-3%
Cc1nc2cnc(Nc3ccccc3)nc2n(CCC#N)c1=O,1%[11.4 µM],7%,4%,-2%,?
O=C(/C=C/c1ccc(O)cc1)c1cccs1,·,?,32µM*,-92%,·
CC(C)c1ccc(NC(=O)CN2C(=O)COc3ccc(S(=O)(=O)N4CCCCC4)cc32)cc1,2%,-11%,3%,-15%[10.9 µM],·
Cc1cccc(OCCCCn2c(C3CC(=O)N(c4ccc(C)cc4C)C3)nc3ccccc32)c1 (centres undefined),-2%,25µM*,?,-10%[10.9 µM],·
O=c1c2cc3c(cc2nc2sc(Nc4ccccc4)nn12)OCO3,-1%,16µM*,13µM*,-4%[10.9 µM],·
COc1ccc(NC(=O)NC(C)c2c(-n3cccc3)sc3c2CCN(C)C3)c(OC)c1 (centres undefined),·,·,8%,·,·
Cc1cc(=O)[nH]c(SCC(=O)N2CCCCCC2)n1,0%,-6%,10%,-2%,8%
